Measured values: PubChem BioAssay AID1347433 (National Center for Advancing Translational Sciences (NCATS), 2020)
Inconclusive results are not listed. A number with no mark means an inactive call. Active and inactive are the calls of the source. Calls come from the whole dose curve; as a rule, active = well fitted curve in the direction sought with a large enough effect; inconclusive = small, poorly fitted or top-dose-only effect, or another doubt; inactive = no such curve, though single readings can be large or run the other way.

These compounds were tested against Single-stranded DNA cytosine deaminase (Homo sapiens) (UniProt Q9GZX7) (assay: Confirmatory (Round 2) qHTS assay for inhibitors of Activation Induced Cytidine Deaminase (AID): AID signals). Settings: AID deamination FRET-based fluorescence assay with UDG, 4 h; series mostly up to 78.4 µM; activity, negative = inhibition: at the top concentration.
Chain of Single-stranded DNA cytosine deaminase (Homo sapiens) (Q9GZX7 whole entry, looked up): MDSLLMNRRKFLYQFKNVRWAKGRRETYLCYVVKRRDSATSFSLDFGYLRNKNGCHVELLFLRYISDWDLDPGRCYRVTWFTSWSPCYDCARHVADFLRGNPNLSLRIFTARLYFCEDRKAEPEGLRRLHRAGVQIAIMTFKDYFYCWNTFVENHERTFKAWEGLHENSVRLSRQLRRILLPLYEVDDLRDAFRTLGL
Text: Assay Provider (PI) Patricia Gearhart Ph.D. National Institute on Aging National Institute of Health (NIH), Bethesda, MD Assay Provider (PI) Rahul Kohli Ph.D. Perelman School of Medicine University of Pennsylvania, Philadelphia, PA Activation-Induced Deaminase (AID) is a cytosine deaminase which converts cytosine into uracil within stretches of ssDNA. The presence of uracil in DNA initiates a cascade of mutagenic DNA repair to introduce point mutations and DNA double strand breaks. Specific targeting of AID to the immunoglobulin heavy chain loci (Igh) promotes mutagenesis in the antibody variable region for somatic hypermutation (SHM) or switch regions leading to class switch recombination (CSR). However, AID also plays a role in accumulating unnecessary mutations across the genome. Mis-targeting of AID results in the initiation of tumor development and leads to greater drug resistance among cancer cells when continually expressed. To identify an AID inhibitor, a small molecule library will be screened in collaboration with NCATS core facility at NIH. To confirm biological function, inhibitors will be examined in an in vitro murine B-cell activation assay and subsequent secondary validation screens. Top molecules will be further screened to identify inhibitory efficacy against a wild type primary splenocytes assay. Using these approaches, we hope to identify a small molecule with great efficacy and low toxicity for use as a molecular probe to further characterize AID's intricacies, or even as a therapeutic. A FRET based analysis of cytosine deamination, was developed to identify potential inhibitors of AID catalytic activity. This screen has two signal output, Read 1 evaluates the AID inhibition response. The second readout (Read 2) evaluates UDG response and is uses as a counterscreen to exclude false positive inhibitors. Inhibition in AID and inactivity in the UDG signal is the desired outcome for this assay.
PROTOCOL TABLE SEQUENCE No. (e.g., 1, 2, 3, etc.); PARAMETER (e.g., Cells, Incubation, Reagent, etc.); VALUE; DESCRIPTION 1a; Reagent; 3 uL; [4/3x] 1 uM AID/2.67 U/mL UDG 1b; Reagent; 3 uL; 2 U/mL UDG 1c; Reagent; 3 uL; 1 uM AID 2a; Compound; 46 nL; Follow-up plates (0.64 uM - 10 mM) 2b; Control; 46 nL; ATA ([…] - 10 mM) 3; Time; 10 min; incubation at room temperature 4; Reagents; 1 uL; [4x] 250 nM DJC20 / 250 nM DJC23 [Substrate] 5; Time; 4 hr; incubation at room temperature 6; Reagent; 4 uL; [2x] 250 mM NaOH 7; Time; 15 sec; centrifuge at 1000 rpm 8; Time; 30 min; incubation at room temperature 9a; Detection; fluorescence (Read 1: AID); EnVision (PerkinElmer) plate reader, 540 excitation and 590 emission filters 9b; Detection; fluorescence (Read 2: UDG); EnVision (PerkinElmer) plate reader, 560 excitation and 665 emission filters NOTES (numbers refer to sequence above) 1a; Reagents were dispensed in a medium-binding black solid-bottom Greiner plates (789176F) using a BioRptr liquid dispenser. Dispense 3 uL of [4/3x] 1 uM AID (provided by Kohli lab) and [4/3x] 2 U/mL UDG (NEB M0280L) into columns 1, 2, 5 to 48. 1b; Dispense 3 uL of [4/3x] 2 U/mL UDG into column 3. 1c; Dispense 3 uL of [4/3x] 1 uM AID into column 4. 2a; Compound (7-points [uM]: 0.64; 3.2; 16; 80; 400; 2,000; 10,000; […]) double pin-transferred (Dip Factor = 2) using the Kalypsys (Wako USA) pintool equipped with a 1536 pinhead for a final concentration range of 7.32 nM - 114 uM. 2b; 10 mM Aurintricarboxylic Acid (Sigma A1895) (ATA, 8-point, n = 2, 1:2.5 dilution in column 2) double pin-transferred (Dip Factor = 2) using the Kalypsys (Wako USA) pintool equipped with a 1536 pinhead for a [final] range of 186 nM - 114 uM. 3; Room temperature incubation. 4; Dispense 1 uL of substrate mixture from the Kohli lab [4x] […] DJC20 and [4x] 250 nM DJC23 into columns 1 to 48 . 5; Room temperature incubation. 6; Dispense 4 uL of substrate mixture [2x] 250 mM NaOH into columns 1 to 48. 7; Centrifugation step to remove bubbles. […]

Structure (SMILES)	activity, negative = inhibition [%]	Potency
O=c1cc2nc(-c3ccccc3)nc(SCCCn3ccnc3)n2[nH]1	-1.78	–
CN1CCN(CCCSc2nc(-c3ccccc3)nc3cc(=O)[nH]n23)CC1	-1.4	–
Cc1noc(C)c1CCSc1nc(-c2ccccc2)nc2cc(=O)[nH]n12	-15.9	–
Cn1ccnc1CCSc1nc(-c2ccccc2)nc2cc(=O)[nH]n12	-3.59	–
O=c1cc2nc(-c3ccccc3)nc(SCCN3CCC(F)(F)CC3)n2[nH]1	-9.2	–
O=C(O)C1=CC(=C(c2ccc(O)c(C(=O)O)c2)c2ccc(O)c(C(=O)O)c2)C=CC1=O	–	2240 nM (active)
O=c1cc2nc(-c3ccccc3)nc(SCCCc3ccncc3)n2[nH]1	-7.64	–
